Experimental findings from PubChem BioAssay (NCI) are described below.

About 79,000 compounds went through this panel and 15% of them were active in at least one assay; those are over-represented in the sample as a whole. Activity calls are given as the source filed them. Rule as the data show it: active = growth inhibition above about 70%; inactive = the rest.

This assay in a line: NCI Yeast Anticancer Drug Screen. Data for the cln2 rad14 strain (AID 165).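 Also: 0% = growth equal to vehicle treated cultures.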 To be noted: S. cerevisiae cln2 rad14 strain, at 50.0 µM, stronger effect = higher value. The gist of the method:
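Each compound was tested on cln2 rad14 yeast. Inhibition of growth was calculated against vehicle-exposed controls.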
For `N#C/C(=C\C(Cl)=C/c1ccccc1)C(N)=S`, the growth inhibition was 98% (active).

Turning to `CC[N+](C)(CC)CCC(=O)/C=C/c1ccccc1`, the growth inhibition was 53.1% (inactive).

With `CC(=O)n1c(=S)n(C(C)=O)c2ccccc21`, the growth inhibition was 67.8% (inactive).

For the compound `Nc1ccccc1/C=C1/Sc2cc[nH]c2C1=O`, the growth inhibition was 3.1% (inactive).

On to `C=C1CC2(CCCC3(CC(=C)C(=O)O3)C2(C)C)OC1=O` (stereo not given), for which the growth inhibition is 23.1% (inactive).

In the case of `O=C1/C(=C\c2ccc(Cl)cc2Cl)Sc2scc(-c3ccc(O)c(O)c3)[n+]21`, the growth inhibition is 46.5% (inactive).

`COc1cc(OC(C)C)cc2c1C(=O)C(C(O)(O)C(F)(F)F)=CC2=O`: the growth inhibition was 81.2% (active).

As for `Cc1c(N=Nc2ccc(Br)cc2)c(-c2ccccc2)nn1C(N)=S`, the growth inhibition is 95.4% (active).

For the compound `COc1ccc2nc3c([N+](=O)[O-])ccc(NCCCN(C)C)c3c(N)c2c1`, the growth inhibition is 34.5% (inactive).

With `CN(C)CCC[Si]1(C)c2ccccc2CCc2ccccc21`, the growth inhibition was 19.9% (inactive).

In the case of `CC(=O)N(C)c1cc(NCc2ccccc2)ccc1OCc1ccccc1`, the growth inhibition was 79.8% (active).

Turning to `ClCCOCCOc1c(Cl)cc(Cl)c(Cl)c1Cl`, the growth inhibition is -26.7% (inactive).

On to `Nc1ccc2nc(N)sc2c1`, for which the growth inhibition is 42.9% (inactive).

With `CC(C)(C)c1cc(C2c3cc4c(cc3OC(O)(CO)C2C(=O)O)OCO4)cc(C(C)(C)C)c1O` (stereo not given) (tested in a mixture with another compound), the growth inhibition is 72.1% (active).

Turning to `COc1ccc(C2COc3c(ccc(O)c3O)C2)cc1OC` (stereo not given), the growth inhibition is 55.7% (inactive).

For `Cc1ccc(OCC2CO2)c(Br)c1` (stereo not given), the growth inhibition is -44.6% (inactive).

With `CCN(CC)CCNc1ccc(C)c2sc3c(OC)cccc3c(=O)c12`, the growth inhibition is -2.4% (inactive).

Regarding `CC(C)C(O)C(C)C`, the growth inhibition was 17.1% (inactive).

With `O=C1CSC2(CCN(CCCN3c4ccccc4Sc4ccc(Cl)cc43)CC2)N1`, the growth inhibition is 99% (active).

Consider `C1=CN2C(c3ccccc3)=NN(c3ccccc3)[C@@H]2c2ccccc21`, for which the growth inhibition was 27.8% (inactive).

In the case of `CC(=O)Nc1ccc(-c2csc(Nc3ccnc4cc(Cl)ccc34)n2)cc1`, the growth inhibition was 41% (inactive).

Take `O=C(Nc1ccc(/C=C/c2ccc(NC(=O)c3cc(S(=O)(=O)O)c4cccnc4c3O)cc2S(=O)(=O)O)c(S(=O)(=O)O)c1)c1cc(S(=O)(=O)O)c2cccnc2c1O`: the growth inhibition is 90.2% (active).

On to `COc1ccccc1C1C2=C(COC2=O)OC(C)(C)Oc2cc3c(cc21)OCO3` (stereo not given), for which the growth inhibition is 87.3% (active).

For `COC(=O)CSc1n[nH]c(-c2ccc(O)c([N+](=O)[O-])c2)n1`, the growth inhibition is 65.5% (inactive).

For the compound `COc1ccc(CN2CCCN(Cc3ccc(OC)cc3OC)C2c2cccc([N+](=O)[O-])c2O)c(OC)c1`, the growth inhibition was 54.1% (inactive).

Consider `Oc1c(Cl)cc(C(c2cc(Cl)c(O)c(Cl)c2)C(Cl)(Cl)Cl)cc1Cl`, for which the growth inhibition was 98.5% (active).

For the compound `Cc1cc(Cl)cc2c1NC(=O)C2(O)C/C(=N/NC(=O)CC#N)c1cccc([N+](=O)[O-])c1` (stereo not given), the growth inhibition was 9.4% (inactive).

On to `COc1ccc(C2Oc3ccc(Cl)cc3C=C2[N+](=O)[O-])cc1` (stereo not given), for which the growth inhibition is 83.2% (active).

For the compound `CN(Cc1cc(Cl)cc(Cl)c1O)Cc1c(O)ccc2ccccc12`, the growth inhibition is 98.1% (active).

Take `Cc1c(NC(=O)/C(=N/NC(=S)N=N)C2C(=O)CC(C)(C)CC2=O)c(O)c2ccccc2c1O`: the growth inhibition was 47% (inactive).

Consider `O=C1CCC(Cc2ccccc2Br)C(=O)N1` (stereo not given), for which the growth inhibition was -39.2% (inactive).

`O=C1CSc2ccccc2-n2cccc21`: the growth inhibition was -1.1% (inactive).

`CCCc1cc2c(cc1CS(=O)(=O)CC)OCO2`: the growth inhibition was 23.3% (inactive).

As for `CS(=O)(=O)C(c1nc2nnc(NC(=O)Nc3ccc(Cl)cc3)n2[nH]c1=O)c1nc2nnc(NC(=O)Nc3ccc(Cl)cc3)n2[nH]c1=O`, the growth inhibition is 30.6% (inactive).

On to `COc1cc(C2c3cc4c(cc3OC3(O)C=C(C)OC(=O)C23)OCO4)cc(OC)c1OC` (stereo not given), for which the growth inhibition is 9.5% (inactive).

On to `CC(C)OCc1cccc2ccnc(COC(C)C)c12`, for which the growth inhibition is 20.6% (inactive).

As to `COc1cc2c(cc1OC)-c1nc(Nc3ccccc3)sc1CC2`, the growth inhibition is 29.1% (inactive).

As for `NC(=O)CCSC(=S)N1CCOCC1`, the growth inhibition was 29.1% (inactive).

Consider `CC1=C(c2ccccc2)C(=O)OC1=O`, for which the growth inhibition is -28.4% (inactive).

With `CC1=C(C)CC2C(=O)C(C(O)CC(C)C)=CC(=O)C2C1` (stereo not given), the growth inhibition is 95.5% (active).
